# Rows were chosen to be rich in hits. Some 3.5% of all compounds tested hit in one or more screens of this group.
# Mtb UGM inh = Mtb UDP-galactopyranose mutase inhibition. purified UGM, fluorescence polarization probe displacement. P9WIQ1. 0.06% of 320,000 active. inhibition, % at 10 µM; in the data active = inhibition above about 10%, passing the limit was not always enough
# GDH-TPI inh = inhibits GDH-TPI coupling enzymes, artifact for Mtb FBA screen | GDH-TPI coupled enzyme counterscreen, NADH absorbance | inhibition, % at 4.8 µM | 1.2% of 360,000 active | AID 588335; in the data active = inhibition above about 30%
# Rv3671c inh = inhibitors of M. tuberculosis serine protease Rv3671c. 0.048% of 320,000 active. P9WHR9. inhibition, % at 5.96 µM. AID 2606; in the data active = inhibition above about 38%;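 note: extracellular domain of Rv3671c used as enzyme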
# Target sequence (P9WHR9 whole entry, looked up, the tested form may be a part): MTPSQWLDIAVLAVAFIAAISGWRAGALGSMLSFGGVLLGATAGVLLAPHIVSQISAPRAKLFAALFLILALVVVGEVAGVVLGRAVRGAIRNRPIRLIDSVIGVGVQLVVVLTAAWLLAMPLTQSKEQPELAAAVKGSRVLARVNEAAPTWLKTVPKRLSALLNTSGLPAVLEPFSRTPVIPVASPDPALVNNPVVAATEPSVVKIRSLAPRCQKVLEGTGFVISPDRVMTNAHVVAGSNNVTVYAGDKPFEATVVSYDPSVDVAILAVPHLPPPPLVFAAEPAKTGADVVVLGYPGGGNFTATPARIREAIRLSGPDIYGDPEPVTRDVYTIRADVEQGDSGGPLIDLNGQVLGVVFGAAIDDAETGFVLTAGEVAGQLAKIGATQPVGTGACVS
# Mtb FBA inh = Mtb fructose-bisphosphate aldolase inhibition; P9WQA3; purified M. tuberculosis FBA, fluorescence read-out; inhibition, % at 1 µM; 2.3% of 360,000 active; AID 588726; in the data active = inhibition above about 27%
# A number is an active result; – = inactive; · = no result shown; + = active, no number; ! = a repeat was not active.
SMILES,Mtb UGM inh,GDH-TPI inh,Rv3671c inh,Mtb FBA inh
Cc1ccc(/C=N/NC(=O)c2cccnc2)o1,–,–,–,–
CCOc1ccc(NC(=O)NC2CCS(=O)(=O)C2)cc1 (stereo unspecified),–,–,–,–
CCOc1cc(/C=N/Nc2nn3cnnc3c3ccccc23)ccc1O,–,32.1,–,–
Cn1c(=O)c2cc(NC(=S)NC3CC3)ccc2n1Cc1ccc(F)cc1,·,–,·,–
CCN(CC)CCn1c2c(c(SCC(=O)NCc3ccccc3)nc1=O)CCC2,–,–,–,–
COc1ccccc1NC(=O)C(=O)c1cn(CC(=O)N2CCOCC2)c2ccccc12,–,–,–,–
O=C1c2nc3cc(-c4ccco4)[nH]n3c(=O)c2CN1C1CCCCC1,–,–,–,129
COc1ccc2cc3cc(C(=O)N4CCCCCC4)oc3nc2c1,–,39,–,86
COc1ccc2oc(-c3ccccc3)c(C(=O)O)c2c1,–,–,–,+
CN(C)CCCN=c1cc(-c2ccccc2)oc2ccc(Cl)cc12,·,–,·,–
O=C(NCCc1nc2ccccc2[nH]1)/C(=C/c1ccco1)NC(=O)c1ccco1,–,–,–,–
CSc1ccc(-c2cc(=O)c3ccccc3o2)cc1,–,45,–,+
COc1cc(C2Nc3ccccc3C(=O)N2c2ccccc2OC)ccc1O (stereo unspecified),–,–,–,–
CCCCN(C=O)c1c(CC)nc2c(OCc3ccc(Cl)cc3Cl)cccn12,·,–,·,–
CCc1ccc2c(CSc3nnnn3C)cc(=O)oc2c1,–,33.8,–,–
O=C(OCc1ccccc1Cl)c1cccnc1Cl,–,–,–,–
O=C(Cc1nc2ccccc2[nH]1)c1ccc(Br)cc1,–,32,–,–
CCCCn1c(N)c(N(CC)C(=O)C2COc3ccccc3O2)c(=O)[nH]c1=O (stereo unspecified),·,–,·,–
COCCN1C(=O)C(=O)/C(=C(/O)c2cccc(OC)c2)C1c1ccco1 (stereo unspecified),–,35.1,–,–
CN(CCNC(=O)c1cc2c(=O)n(C)c3ccccc3c2n1C)Cc1ccccc1,–,–,–,–
COC(=O)C1CCN(C(=O)/C=C/c2ccc(OC)cc2)CC1,–,–,–,–
Cc1c(C)c(C)c2[nH]c(-c3ccc4c(c3)OCO4)nc2c1C,–,–,–,173
CCN(CC(=O)NC1CCS(=O)(=O)C1)c1ccc(S(=O)(=O)N(CC)CC)cc1[N+](=O)[O-] (stereo unspecified),–,–,–,–
O=S(=O)(c1cccs1)N1CN(Cc2cccs2)c2nc3ccccc3nc21,–,–,–,103
O=C(NCc1ccc(F)cc1)Nc1cccc(Cl)c1,–,–,–,–
SMILES,Mtb UGM inh,GDH-TPI inh,Rv3671c inh,Mtb FBA inh
O=C(COc1ccc2c(c1)CCC2)Nc1ccccn1,·,–,–,–
COc1ccc2[nH]c3c(NCCC4=CCCCC4)ncnc3c2c1,·,–,·,–
N=c1oc2ccc3ccccc3c2cc1-c1nnc2n1CCCCC2,–,–,–,+
Cc1cccn2c(=O)c3cc(C(=O)NCC4CCCO4)c(=N)n(CCN4CCOCC4)c3nc12 (stereo unspecified),–,–,–,145
Cc1cc(C)c2nc(-c3ccccn3)cc(C(=O)Nn3cnnc3)c2c1,–,–,–,–
COCCNC(=O)[C@H](C)[C@H]1C[C@]1(C)[C@H](NC(=O)OCc1ccccc1)c1ccccc1,–,–,–,168
Cc1ccc(C(=O)Nc2nc(-c3ccccn3)cs2)s1,–,–,–,–
O=C(CN1C(=O)COc2ccc(Cl)cc21)Nc1ccccn1,–,–,–,–
CCOc1cc(/C=N/n2cnnc2)ccc1O,–,33.9,–,–
COC(=O)C1=C(O)/C(=C/c2ccc(OCC(=O)Nc3ccc(OC)cc3)cc2)N=C1C,·,34,·,–
COc1ccc(C(=O)Nc2nnc(-c3ccco3)s2)cc1,–,46,–,–
O=[N+]([O-])c1ccc(N2CCOCC2)c([N+](=O)[O-])c1,·,–,·,–
CC(=O)N1N=C(c2cccc(NS(C)(=O)=O)c2)CC1c1ccc2c(c1)OCO2 (stereo unspecified),–,–,–,–
Nc1c(C(=O)NCC2CCCO2)c2nc3ccccc3nc2n1/N=C/c1ccncc1 (stereo unspecified),·,–,·,–
CCc1nc2c(OCCn3cccc3)cccn2c1N(C)C(=O)C1CC1,·,–,·,–
CCOC(=O)CSc1nc2nc(Cl)c(Cl)nc2[nH]1,·,33,·,+
Cc1ccc2nc(-c3ccc(NC(=O)CSCC(=O)O)cc3)sc2c1,–,49.4,–,199.3
Clc1ccc2c(c1)C1OCCC1C(c1ccco1)N2 (stereo unspecified),–,–,–,69.5
NS(=O)(=O)c1ccc(N/N=C/c2ccc[nH]2)c([N+](=O)[O-])c1,–,73,–,–
COc1ccc(Cn2c(=N)c(C(=O)NCC3CCCO3)cc3c(=O)n4ccccc4nc32)cc1 (stereo unspecified),–,–,–,–
CCC[C@@H](NS(=O)(=O)c1ccc(C)cc1)C(=O)Oc1ccc2c3c(c(=O)oc2c1)CCC3,–,–,–,+
N#Cc1nc(-c2ccccc2F)oc1NCCc1ccccc1,–,–,–,122.4
NC(N)=NC(=O)c1nc(Cl)c(N)nc1N,–,39!,–,33!
COc1ccc(-c2[nH]c(-c3ccc4c(c3)OCO4)nc2-c2ccccc2)cc1,–,–,–,80
CCCCCCc1cc2cc(S(=O)(=O)c3ccc(Cl)cc3)c(=O)oc2cc1O,–,–,–,–
COc1ccc(CCn2c(=N)c(C(=O)NCC3CCCO3)cc3c(=O)n4ccccc4nc32)cc1 (stereo unspecified),–,–,–,–
O=c1[nH]c(/C=C\c2cccc(Cl)c2)nc(O)c1[N+](=O)[O-],–,51,–,–
COc1ccc(C(=O)CC(=O)c2ccccc2O)cc1OC,–,–,–,–
COc1ccc([N+](=O)[O-])cc1/C=N/NC(=O)/C(=C\c1cccs1)NC(=O)c1ccccc1,–,43,–,–

# From PubChem
